A short description of assay [1]: Caspase-3/7 induction in HepG2 cells by small molecules, qHTS assay (AID 1346978). Also: nearly all actives have a fitted effect of over 15% in size. In outline: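 Wild-type HepG2 cells (2,000/well) were settled 5 h at 37 C, 5% CO2, then exposed to compounds in DMSO for 17 h. Caspase-3/7 activity was read by luminescence 30 min after adding Caspase-Glo 3/7 reagent at room temperature.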
For orientation: Quantitative high-throughput screening tests each substance at several concentrations.

Assay [2] in a line: Caspase-3/7 induction in CHO-K1 cells by small molecules, qHTS cell viability counter screen (AID 1346979). Also: nearly all actives have a fitted effect of over 35% in size. Also: potency is read from the fitted curve at half-maximal effect. Put shortly:
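CellTiter-Fluor viability check, qHTS format: wild-type CHO-K1, 16hr compound treatment, 1hr reagent incubation, fluorescence read.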

The nature of assay [3]: Caspase-3/7 induction in CHO-K1 cells by small molecules, qHTS assay (AID 1346980). Also: nearly all actives have a fitted effect of over 15% in size. In outline:
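Wild-type cells were seeded at 1,500 per well and settled 5 hr at 37 C, 5% CO2, then exposed to DMSO-dissolved compounds for 17 hr. Caspase-Glo 3/7 reagent was added, and luminescence was read after 30min at room temperature.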

Assay [4] addresses Acetylcholinesterase (Homo sapiens) (UniProt P22303). Briefly: Acetylcholinesterase (AChE) small molecule antagonists: colormetric cell-based qHTS assay (AID 1347395; calls by dose curve; also: nearly all actives have a fitted effect of over 30% in size; also: potency is read from the fitted curve at half-maximal effect). In outline:
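AChE inhibition read colorimetrically via DTNB–thiocholine in SH-SY5Y cells. Compound 30 min, substrate 90 min, both 37 C.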

Assay [5] has the same target. Briefly: Acetylcholinesterase (AChE) small molecule antagonists: enzyme-based qHTS assay (AID 1347397; calls by dose curve; also: nearly all actives have a fitted effect of over 55% in size; also: potency is read from the fitted curve at half-maximal effect). As to conditions: Potency: AChE enzyme activity inhibition. In outline:
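Compound or DMSO vehicle was pin-transferred onto recombinant human AChE (50 mU/mL as dispensed) and left 30 min at room temperature. Acetylthiocholine with DTNB then started the reaction, read colorimetrically 10 min later.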

Assay [6] shares this target. Briefly: Acetylcholinesterase (AChE) small molecule antagonists: fluorescence cell-based qHTS assay (AID 1347398; calls by dose curve; also: nearly all actives have a fitted effect of over 50% in size; also: potency is read from the fitted curve at half-maximal effect). To be noted: Potency: AChE activity. In outline:
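Using neuroblastoma SH-SY5Y cells as the enzyme source, test chemicals are preincubated 30 min at 37 C; AChE-driven acetylthiocholine cleavage is then quantified by thiocholine-dependent Thiolite Green fluorescence after 40 min at room temperature.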

Assay [7] shares this target. Briefly: Acetylcholinesterase (AChE) small molecule antagonists: enzyme-based qHTS assay with human liver microsomes (AID 1347399; calls by dose curve; also: nearly all actives have a fitted effect of over 60% in size; also: potency is read from the fitted curve at half-maximal effect). To be noted: Potency: qHTS inhibition. Put shortly:
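Recombinant human AChE (50 mU/mL in the enzyme mix) and human liver microsomes (0.25 mg/mL final) were preincubated with compound and NADPH (0.25 mg/mL final) for 30 min at 37 C. Acetylthiocholine/DTNB was then added; thiocholine was read colorimetrically after 10 min at room temperature.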

In assay [8] the target is Cytochrome P450 2D6 (Homo sapiens) (UniProt P10635). Briefly: Cytochrome P450 Family 2 Subfamily D Member 6 (CYP2D6) small molecule antagonists: luciferase reporter qHTS assay (AID 1671196). Also: nearly all actives have a fitted effect of over 50% in size. Also: potency is read from the fitted curve at half-maximal effect. Put shortly: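 Test chemicals meet CYP2D6 plus proluciferin substrate (10 min, RT); NADPH regenerating solution then drives turnover for 1 h. Detection reagent halts the reaction; luminescence measured after 20 min.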
For orientation: Reporter assays use an easily measured gene product as a stand-in for the process of interest.

The target in assay [9] is Cytochrome P450 2C19 (Homo sapiens) (UniProt P33261). Briefly: Cytochrome P450 Family 2 Subfamily C Member 19 (CYP2C19) small molecule antagonists: luciferase reporter qHTS assay (AID 1671197). Also: nearly all actives have a fitted effect of over 65% in size. Also: potency is read from the fitted curve at half-maximal effect. In outline: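 P450-Glo CYP2C19 system: enzyme-substrate mix with compound 10 min at room temperature, then NADPH regeneration solution, 1 h at 37C. Proluciferin-to-luciferin conversion detected by luminescence after 20 min with detection reagent; ketoconazole as positive control.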

Assay [10] deals with Cytochrome P450 2C9 (Homo sapiens) (UniProt P11712). Briefly: Cytochrome P450 Family 2 Subfamily C Member 9 (CYP2C9) small molecule antagonists: luciferase reporter qHTS assay (AID 1671198). Also: nearly all actives have a fitted effect of over 50% in size. Also: potency is read from the fitted curve at half-maximal effect. In outline: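 CYP2C9 activity was measured with a P450-Glo proluciferin substrate. Enzyme–substrate mix was held with compound for 10 min at room temperature, then NADPH regeneration solution was added for 1 h at 37C. Luciferin product was read as luminescence.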

Assay [11] has as its target Cytochrome P450 1A2 (Homo sapiens) (UniProt P05177). Briefly: Cytochrome P450 Family 1 Subfamily A Member 2 (CYP1A2) small molecule antagonists: luciferase reporter qHTS assay (AID 1671199). Also: nearly all actives have a fitted effect of over 50% in size. Also: potency is read from the fitted curve at half-maximal effect. In outline: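 Steps: enzyme-substrate mix dispensed; test compounds and furafylline control pinned in; 10 min room temperature; NADPH regeneration solution added, 1 h; reaction stopped with luciferin detection reagent; luminescence read after 20 min.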

Assay [12] deals with Voltage-gated inwardly rectifying potassium channel KCNH2 (Homo sapiens) (UniProt Q12809). Briefly: Human Ether-a-go-go-Related Gene (hERG) channel small molecule antagonists: fluorescence cell-based qHTS assay (AID 1671200). Also: nearly all actives have a fitted effect of over 50% in size. Also: potency is read from the fitted curve at half-maximal effect. In outline: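 Kinetic two-minute fluorescence traces, sampled at 1 s, were collected following thallium stimulus of U2OS cells (1000 per well) that had been cultured overnight at 37 C and loaded with FluxOR II.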
For orientation: The hERG channel carries a current that helps repolarise heart muscle cells.

Assay [13] concerns the target Cytochrome P450 3A4 (Homo sapiens) (UniProt P08684). Briefly: Cytochrome P450 Family 3 Subfamily A Member 4 (CYP3A4) small molecule antagonists: luciferase reporter qHTS assay (AID 1671201). Also: nearly all actives have a fitted effect of over 50% in size. Also: potency is read from the fitted curve at half-maximal effect. In outline: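 Proluciferin-to-luciferin conversion by CYP3A4, NADPH-regenerated, 1 h RT; luminescence read as RLU. Ketoconazole as control.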
For assay [14], the target named is Nuclear receptor subfamily 1 group I member 2 (Homo sapiens) (UniProt O75469). Briefly: Human pregnane X receptor (PXR) small molecule agonists, qHTS assay (AID 1346982). Also: nearly all actives have a fitted effect of over 35% in size. Also: potency is read from the fitted curve at half-maximal effect. In outline: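 Reporter HepG2 cells expressing PXR-Luc are cultured in charcoal-stripped FBS (5%), treated with compounds for 24 hr at 37 C, and assayed by ONE-Glo luminescence after 30 min at room temperature.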

A short description of assay [15]: Caspase-3/7 induction in HepG2 cells by small molecules, qHTS cell viability counter screen (AID 1346981). Also: series mostly up to about 92 µM; nearly all actives have a fitted effect of over 30% in size. In outline: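 In this quantitative HTS counter screen, compounds delivered in DMSO were left on unmodified HepG2 cells for 16 hr at 37 C. Viability was then determined fluorometrically with CellTiter-Fluor, in parallel with caspase-3/7 induction in the same wells.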

Several values for one entry are separate records, joined by “and”; a condition that tells them apart may be missing. Equal entries are not always repeated. Results filed as inconclusive are left out. A structure can be active in one record and inactive in another. Activity calls are given as the source filed them. Unless noted, calls follow the shape of the dose curve; as a rule, active = well fitted curve in the direction sought with a large enough effect in the repeat runs; inconclusive = weak or mixed curves; inactive = no such curve, though single readings can be large; an effect the other way counts as inactive or inconclusive.

The source of these data is PubChem BioAssay (Tox21).

Sequence of Acetylcholinesterase (Homo sapiens) (P22303 whole entry, looked up): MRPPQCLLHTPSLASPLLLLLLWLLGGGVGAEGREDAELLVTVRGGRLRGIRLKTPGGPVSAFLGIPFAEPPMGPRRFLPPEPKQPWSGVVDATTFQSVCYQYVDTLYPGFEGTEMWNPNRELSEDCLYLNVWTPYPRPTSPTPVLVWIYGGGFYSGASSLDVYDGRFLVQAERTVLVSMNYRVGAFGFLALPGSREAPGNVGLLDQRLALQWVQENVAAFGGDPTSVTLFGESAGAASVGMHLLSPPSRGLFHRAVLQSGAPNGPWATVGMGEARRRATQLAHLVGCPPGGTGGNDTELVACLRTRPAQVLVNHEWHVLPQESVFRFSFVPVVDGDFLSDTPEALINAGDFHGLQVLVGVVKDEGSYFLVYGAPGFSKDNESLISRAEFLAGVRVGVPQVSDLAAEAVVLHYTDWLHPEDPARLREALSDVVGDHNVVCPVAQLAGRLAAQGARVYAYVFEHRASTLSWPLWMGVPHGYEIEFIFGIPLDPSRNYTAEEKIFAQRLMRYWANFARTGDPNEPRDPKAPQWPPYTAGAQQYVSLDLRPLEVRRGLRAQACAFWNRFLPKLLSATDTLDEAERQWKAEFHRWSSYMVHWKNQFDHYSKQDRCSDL
Sequence of Voltage-gated inwardly rectifying potassium channel KCNH2 (Homo sapiens) (Q12809 whole entry, looked up): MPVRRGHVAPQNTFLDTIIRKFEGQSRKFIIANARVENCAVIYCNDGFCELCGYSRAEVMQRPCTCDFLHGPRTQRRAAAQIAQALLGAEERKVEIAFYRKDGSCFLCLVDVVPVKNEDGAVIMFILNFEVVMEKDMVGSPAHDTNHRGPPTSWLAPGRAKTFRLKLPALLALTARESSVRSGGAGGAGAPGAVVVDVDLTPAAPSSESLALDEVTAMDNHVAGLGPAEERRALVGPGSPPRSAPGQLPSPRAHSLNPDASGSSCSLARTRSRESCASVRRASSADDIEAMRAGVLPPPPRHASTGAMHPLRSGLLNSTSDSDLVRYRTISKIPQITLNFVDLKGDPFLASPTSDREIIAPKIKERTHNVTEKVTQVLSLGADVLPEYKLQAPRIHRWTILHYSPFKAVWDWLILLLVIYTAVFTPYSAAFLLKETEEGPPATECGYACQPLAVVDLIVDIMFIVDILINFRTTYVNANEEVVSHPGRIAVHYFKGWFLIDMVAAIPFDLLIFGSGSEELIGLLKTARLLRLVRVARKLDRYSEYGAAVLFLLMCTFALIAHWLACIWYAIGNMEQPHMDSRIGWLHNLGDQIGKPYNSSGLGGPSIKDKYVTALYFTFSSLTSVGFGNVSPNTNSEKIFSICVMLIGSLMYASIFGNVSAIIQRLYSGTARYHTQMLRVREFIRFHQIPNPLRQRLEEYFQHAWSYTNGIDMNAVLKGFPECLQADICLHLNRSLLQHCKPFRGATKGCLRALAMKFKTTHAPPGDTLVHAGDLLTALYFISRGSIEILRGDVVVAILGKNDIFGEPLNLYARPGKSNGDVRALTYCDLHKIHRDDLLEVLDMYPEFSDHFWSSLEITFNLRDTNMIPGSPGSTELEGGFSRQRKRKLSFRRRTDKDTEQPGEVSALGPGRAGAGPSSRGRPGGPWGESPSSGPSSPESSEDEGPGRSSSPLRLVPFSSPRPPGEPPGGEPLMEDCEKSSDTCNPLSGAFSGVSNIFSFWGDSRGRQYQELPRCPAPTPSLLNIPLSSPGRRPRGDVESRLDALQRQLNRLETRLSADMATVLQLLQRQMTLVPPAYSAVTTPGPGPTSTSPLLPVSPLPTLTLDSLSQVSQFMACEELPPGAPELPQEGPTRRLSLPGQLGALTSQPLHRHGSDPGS
Sequence of Cytochrome P450 2C9 (Homo sapiens) (P11712 whole entry, looked up): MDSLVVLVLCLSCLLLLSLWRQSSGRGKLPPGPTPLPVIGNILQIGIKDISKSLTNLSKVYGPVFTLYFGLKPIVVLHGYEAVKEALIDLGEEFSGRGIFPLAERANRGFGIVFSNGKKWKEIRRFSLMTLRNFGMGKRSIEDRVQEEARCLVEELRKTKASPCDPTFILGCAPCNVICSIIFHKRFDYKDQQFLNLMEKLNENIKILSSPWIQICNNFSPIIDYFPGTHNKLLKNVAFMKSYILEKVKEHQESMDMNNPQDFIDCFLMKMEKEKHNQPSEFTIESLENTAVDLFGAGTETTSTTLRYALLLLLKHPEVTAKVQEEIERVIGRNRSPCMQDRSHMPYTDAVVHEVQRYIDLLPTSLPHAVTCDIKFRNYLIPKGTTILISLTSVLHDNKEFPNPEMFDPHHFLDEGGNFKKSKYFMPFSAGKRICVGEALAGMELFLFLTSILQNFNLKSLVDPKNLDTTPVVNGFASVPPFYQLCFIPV
Sequence of Cytochrome P450 3A4 (Homo sapiens) (P08684 whole entry, looked up): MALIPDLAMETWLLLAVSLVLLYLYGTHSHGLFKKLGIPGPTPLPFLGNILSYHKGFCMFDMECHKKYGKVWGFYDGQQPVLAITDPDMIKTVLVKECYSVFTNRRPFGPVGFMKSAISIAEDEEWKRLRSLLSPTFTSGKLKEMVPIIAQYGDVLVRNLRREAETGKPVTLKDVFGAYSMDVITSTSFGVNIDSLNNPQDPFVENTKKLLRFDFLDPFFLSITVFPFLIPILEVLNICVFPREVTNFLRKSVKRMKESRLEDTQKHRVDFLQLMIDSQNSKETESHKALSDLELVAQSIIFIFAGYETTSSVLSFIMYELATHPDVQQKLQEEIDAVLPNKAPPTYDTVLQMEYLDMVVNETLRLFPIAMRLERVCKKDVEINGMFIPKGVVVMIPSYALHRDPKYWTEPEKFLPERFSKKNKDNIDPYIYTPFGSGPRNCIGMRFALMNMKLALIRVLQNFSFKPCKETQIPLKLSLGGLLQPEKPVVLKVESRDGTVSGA
Sequence of Cytochrome P450 2C19 (Homo sapiens) (P33261 whole entry, looked up): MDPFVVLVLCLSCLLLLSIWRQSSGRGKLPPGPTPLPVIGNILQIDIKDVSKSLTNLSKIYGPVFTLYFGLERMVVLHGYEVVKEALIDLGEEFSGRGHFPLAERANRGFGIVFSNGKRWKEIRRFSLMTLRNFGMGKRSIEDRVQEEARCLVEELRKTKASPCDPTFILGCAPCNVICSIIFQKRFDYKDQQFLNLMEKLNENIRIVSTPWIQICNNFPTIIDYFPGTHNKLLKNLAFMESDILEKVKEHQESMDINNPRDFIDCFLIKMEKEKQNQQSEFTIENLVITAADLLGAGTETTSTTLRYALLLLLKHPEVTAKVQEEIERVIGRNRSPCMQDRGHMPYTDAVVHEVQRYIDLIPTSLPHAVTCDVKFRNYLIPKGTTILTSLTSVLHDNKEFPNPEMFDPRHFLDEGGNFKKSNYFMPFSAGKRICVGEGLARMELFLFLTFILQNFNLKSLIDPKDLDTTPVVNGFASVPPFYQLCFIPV
Sequence of Cytochrome P450 2D6 (Homo sapiens) (P10635 whole entry, looked up): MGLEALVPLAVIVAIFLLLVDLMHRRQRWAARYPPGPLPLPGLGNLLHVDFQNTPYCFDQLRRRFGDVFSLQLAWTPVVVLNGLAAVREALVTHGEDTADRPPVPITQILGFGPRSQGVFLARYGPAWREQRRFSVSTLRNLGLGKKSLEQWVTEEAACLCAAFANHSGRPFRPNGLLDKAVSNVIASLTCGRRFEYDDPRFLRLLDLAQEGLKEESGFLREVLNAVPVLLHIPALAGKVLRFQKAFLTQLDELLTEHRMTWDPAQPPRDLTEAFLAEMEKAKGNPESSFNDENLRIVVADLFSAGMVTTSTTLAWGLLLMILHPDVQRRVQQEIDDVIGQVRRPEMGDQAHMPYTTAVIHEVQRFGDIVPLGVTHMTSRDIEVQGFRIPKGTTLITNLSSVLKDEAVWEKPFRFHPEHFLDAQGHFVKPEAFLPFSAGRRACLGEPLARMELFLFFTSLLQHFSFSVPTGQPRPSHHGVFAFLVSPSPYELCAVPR
Sequence of Nuclear receptor subfamily 1 group I member 2 (Homo sapiens) (O75469 whole entry, looked up): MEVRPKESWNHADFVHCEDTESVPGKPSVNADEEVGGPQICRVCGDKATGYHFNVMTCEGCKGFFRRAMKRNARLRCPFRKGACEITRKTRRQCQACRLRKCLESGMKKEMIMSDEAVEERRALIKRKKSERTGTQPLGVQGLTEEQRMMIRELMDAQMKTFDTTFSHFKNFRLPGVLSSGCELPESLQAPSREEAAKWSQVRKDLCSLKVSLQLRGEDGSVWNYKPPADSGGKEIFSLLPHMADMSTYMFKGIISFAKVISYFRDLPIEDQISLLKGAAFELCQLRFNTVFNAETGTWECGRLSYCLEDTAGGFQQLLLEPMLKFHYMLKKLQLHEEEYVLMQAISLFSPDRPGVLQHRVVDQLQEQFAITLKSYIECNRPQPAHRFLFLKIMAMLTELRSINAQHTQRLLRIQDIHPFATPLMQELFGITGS
Sequence of Cytochrome P450 1A2 (Homo sapiens) (P05177 whole entry, looked up): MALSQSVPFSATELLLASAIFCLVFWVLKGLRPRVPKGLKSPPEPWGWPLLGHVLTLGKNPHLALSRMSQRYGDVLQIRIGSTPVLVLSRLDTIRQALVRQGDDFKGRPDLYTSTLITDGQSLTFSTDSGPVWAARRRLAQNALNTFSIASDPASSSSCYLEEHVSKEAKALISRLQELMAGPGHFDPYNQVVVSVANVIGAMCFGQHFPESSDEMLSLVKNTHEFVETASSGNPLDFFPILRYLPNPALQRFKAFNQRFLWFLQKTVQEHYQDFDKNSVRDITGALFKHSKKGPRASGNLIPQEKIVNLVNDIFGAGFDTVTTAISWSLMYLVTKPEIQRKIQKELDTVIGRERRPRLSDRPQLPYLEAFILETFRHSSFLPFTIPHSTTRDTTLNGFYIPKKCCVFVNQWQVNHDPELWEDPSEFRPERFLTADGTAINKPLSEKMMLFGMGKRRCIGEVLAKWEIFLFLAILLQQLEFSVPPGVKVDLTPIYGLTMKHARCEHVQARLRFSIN

In the case of `O=C(Nc1ccccc1)Nc1cnns1`, the Potency entry in assay [1], in assay [3], in [4], in assay [5], in [6] and in [7] was “inactive” each time. The Potency result in assay [12] was “inactive”. Moreover, the Potency in assay [2] is 54.4 µM (active); in assay [8] it was 31.7 µM (active); in assay [9], 39.9 µM (active); in [10], 35.6 µM (active); in assay [11] it was 3.56 µM (active); in assay [13] it was 3.56 µM (active).
`O=C(CBr)OCc1ccccc1`: the Potency result in assay [1], in assay [2], in assay [3], in assay [14], in [4] and in [5] was “inactive” in each case. The Potency entry in [6], in assay [7], in assay [8], in assay [11], in [12] and in [13] was “inactive” each time. In assay [10], the Potency is 35.6 µM (active).
With `CCOP(=S)(OCC)Oc1nc(Cl)c(Cl)cc1Cl`, the Potency result in [1], in [2], in assay [3] and in [12] was “inactive” in each case. Besides, the Potency in [14] was 17.3 µM (active) and inactive; in [4] it was 35.7 µM (active) and 35.6 µM (active); in [5] it was 79.9 µM (active); in assay [6] it was 35.7 µM (active) and 35.6 µM (active); in assay [7], 56.6 nM (active) and 894 nM (active); in [9], 2.25 µM (active) and 5.03 µM (active). The Potency was 7.99 µM (active) and 10 µM (active) in [10]; 2.53 µM (active) and 3.56 µM (active) in [11]; 1.13 µM (active) and 2 µM (active) in assay [13].
For the compound `ClCc1ccccc1`, the Potency result in [1], in [2], in assay [3], in assay [4], in assay [5] and in assay [6] was “inactive” in each case. The Potency result in assay [7], in assay [10], in [11], in assay [12] and in assay [13] was “inactive” in each case. For the same compound, the Potency in [14] was 60.8 µM (active).
Regarding `OC(c1ccc(Cl)cc1)(c1ccc(Cl)cc1)c1cccnc1`, the Potency result in assay [1], in assay [3], in [15], in assay [4], in [5] and in assay [6] was “inactive” each time. The Potency entry in assay [7] was “inactive”. The Potency is 61.1 µM (active) in assay [14]; 11.2 µM (active) in assay [8]; 0.0796 µM (active) in assay [9]; 0.448 µM (active) in [10]; 35.6 µM (active) in assay [11]; 34.7 µM (active) in [12]. In assay [13], the Potency is 2.24 µM (active).
`Cc1c(F)c(F)c(COC(=O)C2C(/C=C(\Cl)C(F)(F)F)C2(C)C)c(F)c1F` (stereo unspecified): the Potency entry in [1], in assay [2], in assay [3], in [4], in assay [5] and in assay [6] was “inactive” throughout. Moreover, the Potency entry in assay [7], in assay [8] and in assay [13] was “inactive” throughout. Further, the Potency in [14] was 13.7 µM (active); in assay [9] it was 35.6 µM (active); in assay [10] it was 22.4 µM (active).
Consider `CC(C)O.CC(C)O.OCCN(CCO)CCO.OCCN(CCO)CCO.[Ti]`, for which the Potency result in [1], in assay [2], in assay [3], in assay [14], in assay [5] and in [6] was “inactive” in each case. Also, the Potency entry in [7], in assay [8], in assay [9], in assay [11], in assay [12] and in assay [13] was “inactive” throughout.
As to `CC1(C)CCC(Cc2ccc(Cl)cc2)C1(O)Cn1cncn1` (stereo unspecified), the Potency entry in assay [1], in assay [3], in [4], in [6] and in [7] was “inactive” in each case. The Potency was 68.6 µM (active) in assay [2]; 9.69 µM (active) in assay [14]; 35.6 µM (active) in assay [8]; 0.126 µM (active) in [9]; 0.178 µM (active) in [10]; 39.9 µM (active) in assay [11]. The Potency in assay [13] was 0.0317 µM (active).
